Screens as filed in PubChem BioAssay.
Giardia killer – Small Molecules that selectively kill Giardia lamblia: qHTS. Giardia lamblia trophozoite viability. activity change, % at 7.66 µM, hits read low. 340,000 tested, 0.15% active; in the data active means activity change below about -80%; inconclusive means between about -30% and that limit;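 further: parasites exposed to compound for two days anaerobically before the ATP read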
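Anaerobic 48 hrs incubation at 37 deg C of 100 trophozoites/well with test compounds; ATPLite 1-Step luminescence, 15-30 min RT, reports cellular ATP as viability.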
PI4K2A block – qHTS for small molecular inhibitors of PI4K2A. Phosphatidylinositol 4-kinase type 2-alpha (Homo sapiens), Q9BTU6. purified PI4K2A, ADP-Glo luminescence, 1 h; stronger effect = lower value. activity change, negative = inhibition, % at 76.9 µM. 420,000 tested, 0.13% active. AID 1346378, 2018; in the data active means activity change below about -50%; inconclusive means mostly about -30% to -49%;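 further: -100% = wells without enzyme as full effect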
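Compounds are screened against recombinant PI4K2A using PI as substrate and ATP, the latter dispensed at 300 microM. Reactions run one hour at ambient temperature before ADP-Glo detection; full inhibition defined by wells lacking enzyme.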
TrxR1 substrate – qHTS Assay for Substrates of Mammalian Selenoprotein Thioredoxin Reductase 1 (TrxR1): qHTS; purified TrxR1 substrate turnover, NADPH consumption readout; Potency, µM (top dose mostly 114 µM), for inactives: at the highest dose activity change, negative = substrate turnover; 390,000 tested, 0.01% active; further: potency means the concentration at half of the fitted maximal effect; nearly all actives have a fitted effect of over 50% in size
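Rat TrxR1, dispensed at 90 nM, was prereduced with 400 uM NADPH (final) for 5 min at ~22 deg C, then incubated with compound 15 min before 400 uM selenite. A first-read NADPH fluorescence drop versus no-compound background flagged substrates.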
rTrxR1 inhibitor – qHTS Assay for Inhibitors of Mammalian Selenoprotein Thioredoxin Reductase 1 (TrxR1): qHTS; AID 588453, 2011; Potency, µM (titrated, usually from 114 µM), inactives show at the highest dose activity change, negative = inhibition, most hits filed as inhibitors; Thioredoxin reductase 1, cytoplasmic (Rattus norvegicus), O89049; recombinant rTrxR1, NADPH fluorescence consumption, selenite substrate; 390,000 tested, 1% active; further: potency means the concentration at half of the fitted maximal effect; nearly all actives have a fitted effect of over 65% in size
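Rat TrxR1 (90 nM in the dispensed reagent) was pre-reduced with 400 uM NADPH for 5 min at room temperature, then incubated with compound for 15 min. After 400 uM selenite was added, NADPH fluorescence (Ex 340/Em 450 nm) was followed for 8 min.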
FBPA coupling cs – qHTS Assay for Inhibitors of Fructose-1,6-bisphosphate Aldolase from Giardia Lamblia: Coupling assay counterscreen | coupling enzyme system counterscreen, AmpLite Red fluorescence | AID 2472, 2010 | activity change, negative = inhibition, % at 58.2 µM, hits read low | 290,000 tested, 0.67% active; in the data active means activity change below about -30%
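Activity here indicates interference with the coupling reaction, not aldolase inhibition. Compounds at 57.5 uM final met coupling enzymes for 10 min at RT; substrate and AmpLite Red detection followed, with a 525/598 nm fluorescence read after 20 min.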
GALK inhibitor – qHTS Assay for Inhibitors of Human Galactokinase (GALK). Purified GALK, Kinase-Glo residual ATP luminescence. Potency, µM (doses to about 57.5 µM), for inactives: at the highest dose activity change, negative = inhibition, actives largely listed as inhibitors. 270,000 tested, 0.007% active. AID 1868, 2009; further: potency means the concentration at half of the fitted maximal effect
Target sequence (P51570 whole entry, looked up): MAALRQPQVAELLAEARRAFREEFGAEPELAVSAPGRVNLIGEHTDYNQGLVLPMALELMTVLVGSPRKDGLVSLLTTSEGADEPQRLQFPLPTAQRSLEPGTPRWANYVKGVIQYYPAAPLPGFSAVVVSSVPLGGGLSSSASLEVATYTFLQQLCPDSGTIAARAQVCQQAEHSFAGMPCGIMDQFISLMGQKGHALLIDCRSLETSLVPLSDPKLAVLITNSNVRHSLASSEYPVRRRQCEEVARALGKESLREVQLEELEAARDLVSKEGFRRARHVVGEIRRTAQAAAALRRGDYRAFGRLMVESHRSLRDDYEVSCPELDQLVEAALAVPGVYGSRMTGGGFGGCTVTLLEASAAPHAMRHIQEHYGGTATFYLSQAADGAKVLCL
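Quantitative HTS: GALK 5 nM, ATP 35 uM, galactose 100 uM, 1 h room temperature, then luciferase-based ATP detection.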
Numbers without * were called inactive; ? = inconclusive; nt = no result given; [ ] = dose if it differs, or a comment. Compounds with a hit are over-represented: about 1.5% of the library has one in this group of screens. Unless noted, the call rests on the fitted dose curve; in most records, active means well fitted curve in the direction sought with a large enough effect; inconclusive means small, poorly fitted or top-dose-only effect, or another doubt; inactive means no such curve, though single readings can be large; an effect the other way counts as inactive or inconclusive. Unless noted, on the % scale 0 is the no-effect control and ±100 the full control effect.

SMILES | Giardia killer | PI4K2A block | TrxR1 substrate | rTrxR1 inhibitor | FBPA coupling cs | GALK inhibitor
O=c1cc(CO)oc(C(Nc2ccccn2)c2ccc(C(F)(F)F)cc2)c1O (centres undefined) | -20 | -2 | -9% | -18% | -1 | 2%
O=C(N=Nc1c(O)[nH]c2ccccc12)c1cc(NS(=O)(=O)c2cccs2)cc(NS(=O)(=O)c2cccs2)c1 | 2 | -51* | 4%[57.1 µM] | 30%[57.1 µM] | -1 | -2%
COc1ccc(OC)c(C2C(C(=O)Nc3ccc(C)cc3)=C(C)Nc3nnnn32)c1 (centres undefined) | nt | 1 | -1%[57.1 µM] | 29%[57.1 µM] | nt | nt
COc1cccc2sc3cc(NCc4ccc(C)o4)ccc3c(=O)c12 | -11 | -1 | 11% | 79µM* | nt | nt
CN1C[C@H]2c3ccccc3Oc3ccc(Cl)cc3[C@@H]2C1 | nt | -4 | nt | nt | nt | nt
COC(=O)c1ccccc1NC(=O)COc1ccccc1C(=O)Nc1ccccc1 | nt | nt | 3% | 30% | nt | nt
Cc1ccc(NC2=C/C(=N\S(=O)(=O)c3cccs3)c3ccccc3C2=O)c(C)c1 | -22 | ? | -9% | -17% | -2 | 0%
O=C(NCCCCCCNC(=O)ON=C1CCCCC1)ON=C1CCCCC1 | nt | nt | nt | nt | -2 | nt
CCOc1cc(N2CCOCC2)c(OCC)cc1NC(=O)[C@H](C)N1C(=O)C2CC=CCC2C1=O (some centres undefined) | -1 | 0 | -3%[57.1 µM] | 22%[57.1 µM] | 0 | -1%
COc1ccc(-c2ccc(NC(=O)c3ccco3)cc2)nn1 | -93* | -53* | -6%[57.1 µM] | -16%[57.1 µM] | nt | nt
CN(C)c1nc(NC2CCC(NC(=O)c3ccc(F)c(F)c3)CC2)nc2ccccc12 (centres undefined) | nt | nt | nt | nt | -3 | nt
COc1ccc(/C(O)=C2/C(=O)C(=O)N(CCN3CCOCC3)C2c2ccccn2)cc1OC (centres undefined) | 1 | 0 | -11% | 45µM* | -27 | 0%
COc1cc(C2CC(c3cccs3)=NN2C(=O)CCl)ccc1OC(F)F (centres undefined) | -6 | 16 | 6% | 7.9µM* | 1 | -11%
COc1ccc(Nc2ncnc3c2cnn3-c2ccc(C)cc2)cc1Cl | nt | -4 | 2%[57.1 µM] | -2%[57.1 µM] | nt | nt
CC(C)N(C(=O)Nc1ccc2nsnc2c1)C(C)C | 1 | -68* | 0% | -1% | -37* | 2%
Cc1cc(Cl)ccc1NC(=S)Nc1cccnc1 | 15 | -2 | -10% | 28µM* | -1 | -3%
CCOC(=O)/C=C1\CN(Cc2ccc(OC)cc2)S(=O)(=O)c2ccc(C(F)(F)F)cc21 | nt | nt | -6% | 25µM* | nt | nt
C/C(=C\C(=S)Nc1ccccc1)Nc1cccc2ccccc12 | -4 | -3 | 176% | ? | -49* | -1%
COc1cc(O)cc(OC)c1OC | nt | nt | nt | nt | -33* | nt
COC(=O)CCCC1=CC2=C(c3ccccc3)C(=O)C(C)(OC(=O)C3CCCC3)C(=O)C2=CN1C1CCCC1 (centres undefined) | -20 | -4 | -3% | ? | -12 | -2%
COc1ccc(C(=O)CSc2nnc(-c3ccco3)c(-c3ccco3)n2)cc1 | -5 | -30 | -8% | 8.9µM* | -5 | 1%
COc1ccc(NC2=C(NCCO)C(=O)c3ccccc3C2=O)cc1 | -19 | ? | -10% | -25% | -43* | 4%
CNc1oc(-c2cccs2)nc1S(=O)(=O)c1ccccc1 | 16 | -3 | -5%[57.1 µM] | 33%[57.1 µM] | 0 | -1%
Cc1ccc(S(=O)(=O)CCC(=O)NCc2ccc(Cl)cc2)cc1 | 2 | -2 | -8% | -7% | 0 | 0%
CCCC[C@H]1C2CC(OC(=O)Nc3cccc(C(F)(F)F)c3)C(C2)[C@H]2CCCCN21 (some centres undefined) | nt | 0 | nt | nt | nt | nt
SMILES | Giardia killer | PI4K2A block | TrxR1 substrate | rTrxR1 inhibitor | FBPA coupling cs | GALK inhibitor
O=C1CSC(=S)N1/N=C/c1cc(Br)c(O)c(Br)c1 | -12 | -13 | -15% | 79µM* | -1 | -21%
CCOc1ccc(C(=O)Nc2nnc(SCC(=O)NCC3CCCO3)s2)cc1 (centres undefined) | -94* | -5 | -11% | 0% | 4 | -5%
CNc1ccc(Br)cc(C(=O)/C=C/c2ccc(OC)cc2OC)c1=O | 14 | -4 | -10% | 14µM* | -39* | 0%
Cc1ccc(N2C(=O)C3C4C=CC(CC4)C3C2=O)cc1[N+](=O)[O-] (centres undefined) | 3 | -1 | 1% | 20% | 3 | 0%
Cc1ccc(S(=O)(=O)C(CNS(=O)(=O)c2ccc(F)c(C)c2)c2cccs2)cc1 (centres undefined) | nt | 7 | -4%[57.1 µM] | ? | nt | nt
Nc1[nH]c(C(=O)c2ccccc2)c(-c2ccc(Br)cc2)c1C(=O)N1CCN(CCO)CC1 | nt | -4 | nt | nt | nt | nt
COc1ccccc1CNC(=O)CCc1c(C)c2cc3c(C)coc3cc2oc1=O | nt | 6 | 18% | 28% | nt | nt
O=C(c1ccc(-c2ccc(Cl)cc2)o1)N1CCN(S(=O)(=O)c2cccs2)CC1 | 3 | 0 | 14% | 24% | nt | nt
O=C1C(Cl)=C(NS(=O)(=O)c2ccc([N+](=O)[O-])cc2)C(=O)c2ccccc21 | 18 | -24 | -13% | 0.79µM* | -21 | -1%
O=c1ccc2ccccc2[nH]1 | nt | nt | nt | nt | -7 | nt
CCOC(=O)/C(=C/c1ccc(OC(=O)c2ccncc2)cc1)C(C)=O | -1 | -4 | 14%[57.1 µM] | 6.3µM* | -5 | 2%
CCOC(=O)/C=C/C(=O)OCC(=O)Nc1cccc(Br)c1 | -4 | 3 | 19%[57.1 µM] | ? | 0 | -2%
O=C1[C@@H]2[C@H]3[C@H](O)[C@H](O)C/C(=N/OC[C@@H](O)COCc4ccco4)[C@H]3CC[C@H]2C(=O)N1c1ccc(F)cc1F | nt | nt | nt | nt | -30* | nt
COC(=O)c1ccccc1NC(=S)NC(=O)c1ccc(C)cc1 | 11 | 11 | -9% | 40µM* | 1 | -2%
COC(=O)CCC(=O)OC1(C)C(=O)C=C2C=C(C3CC3)N(c3ccc(OC)cc3)C=C2C1=O (centres undefined) | nt | nt | nt | nt | -41* | nt
Cc1cc(C)cc(N2C(=O)c3nccnc3C2=O)c1 | -5 | -2 | -2% | 6% | 0 | 0%
O=C(/C=C/c1ccc(O)c(O)c1)c1ccc(O[C@@H]2O[C@H](CO)[C@@H](O)[C@H](O)[C@H]2O)c(O)c1O | nt | nt | nt | nt | -11 | nt
